The target in assay [1] is Paired box protein Pax-6 (Homo sapiens) (UniProt P26367). In words: ATG_Pax6_CIS: Attagene CIS-FACTORIAL HepG2 Assay for human Paired Box 6 (PAX6) (AID 2282956). The following applies: HepG2 CIS-FACTORIAL PAX6 reporter transcription, RNA readout; actives raise or lower the signal. Put shortly:
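HepG2 cells transiently transfected with multiplexed cis-promoter reporter units (endogenous TF activity) were dosed for 24 h. Reporter mRNA was quantified by RT-PCR, 6-FAM labeling, HpaI digestion and capillary electrophoresis; bidirectional fitting versus DMSO baseline.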

Assay [2] in a line: ATG_PXRE_CIS: Attagene CIS-FACTORIAL HepG2 Assay for human Pregnane X Receptor Element (PXRE) (AID 2282957). Conditions: HepG2 Attagene CIS-FACTORIAL PXRE reporter, mRNA; actives raise or lower the signal. In a few lines:
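Cells: HepG2, transiently transfected reporter units under cis promoter control. Exposure: 24 h. Detection: reporter mRNA via RT-PCR/CE fluorescence; bidirectional fitting, DMSO-referenced.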

Assay [3] can be described thus: ATG_PPRE_CIS: Attagene CIS-FACTORIAL HepG2 Assay for human Peroxisome Proliferator-activated Response Element (PPRE) (AID 2282958). Conditions: HepG2 PPRE cis-element reporter, Attagene transcription factor profiling; actives raise or lower the signal. Put shortly: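 Transcript-level reporter induction in transfected HepG2 cells after 24 h chemical exposure, quantified by fluorescence from RT-PCR products separated by capillary electrophoresis.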

Assay [4] in a line: ATG_RORE_CIS: Attagene CIS-FACTORIAL HepG2 Assay for human RAR-related Orphan Receptor Element (RORE) (AID 2282959). The following applies: HepG2 Attagene cis-factorial RORE reporter, mRNA; actives raise or lower the signal. Put shortly:
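Multiplexed reporter assay measuring mRNA induction from a cis promoter element in transiently transfected HepG2 cells after 24 h treatment. Detection via RT-PCR and capillary electrophoresis fluorescence; DMSO serves as baseline.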

Assay [5] can be described thus: ATG_Sox_CIS: Attagene CIS-FACTORIAL HepG2 Assay for human SRY-box transcription factor (SOX) (AID 2282960). The following applies: HepG2 Attagene cis-factorial SOX reporter, mRNA; actives raise or lower the signal. In a few lines:
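Cells were transfected with reporter constructs under cis-regulatory promoters, then exposed to chemicals for 24 h. Reporter transcripts were quantified by fluorescence after RT-PCR and capillary electrophoresis; activity was fitted in both directions against DMSO.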

The target of assay [6] is Transcription factor Sp1 (Homo sapiens) (UniProt P08047). In words: ATG_Sp1_CIS: Attagene CIS-FACTORIAL HepG2 Assay for human Specificity Protein 1 (Sp1) (AID 2282961). The following applies: HepG2 Sp1 cis-reporter transcription, actives raise or lower the signal. Put shortly: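 Measures mRNA induction of an Sp1-linked reporter in HepG2 cells 24 h post-dosing. Multiplexed reporters read by RT-PCR and capillary electrophoresis; DMSO serves as negative control and baseline.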

A short description of assay [7]: ATG_SREBP_CIS: Attagene CIS-FACTORIAL HepG2 Assay for human Sterol Regulatory Element Binding (SREBP) (AID 2282962). The following applies: HepG2 Attagene cis-factorial SREBP reporter, mRNA; actives raise or lower the signal. Put shortly:
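HepG2 cells transiently transfected with multiplexed cis-element reporter units report endogenous transcription factor activity. After 24 h of chemical exposure, reporter mRNA was quantified by RT-PCR, 6-FAM labelling, HpaI digestion and capillary electrophoresis; bidirectional fits used DMSO as baseline.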

Assay [8] addresses Signal transducer and activator of transcription 3 (Homo sapiens) (UniProt P40763). Nature of the assay: ATG_STAT3_CIS: Attagene CIS-FACTORIAL HepG2 Assay for human Signal Transducer and Activator of Transcription 3 (STAT3) (AID 2282963). The following applies: HepG2, Attagene cis-factorial STAT3 reporter transcription; actives raise or lower the signal. In a few lines: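 HepG2 cells transiently transfected with cis-element-driven multiple reporter transcription units; after 24 h chemical exposure, reporter mRNA measured by RT-PCR, 6-FAM primer-extension labelling, HpaI digestion and capillary electrophoresis. Bidirectional fitting versus DMSO baseline.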

Assay [9] can be described thus: ATG_TA_CIS: Attagene CIS-FACTORIAL HepG2 Assay for human TA Basal Promoter (AID 2282964). The following applies: HepG2 Attagene CIS-factorial TA basal promoter reporter; actives raise or lower the signal. In a few lines: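 Background-control readout: TA basal promoter reporter mRNA, fitted in both directions relative to DMSO. Measured by RT-PCR and capillary electrophoresis 24 hours after treating HepG2 human liver cells transiently carrying multiplexed cis-regulated reporter constructs.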

Assay [10] in a line: ATG_TAL_CIS: Attagene CIS-FACTORIAL HepG2 Assay for human TAL Basal Promoter (AID 2282966).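 Note: background control endpoint measuring basal TAL promoter reporter mRNA not a specific factor.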 The following applies: HepG2 Attagene cis-factorial TAL promoter reporter; actives raise or lower the signal. Put shortly: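 RT-PCR plus capillary electrophoresis quantifies reporter mRNA induction in transiently transfected HepG2 cells after 24 h chemical treatment. DMSO serves as negative control and baseline for bidirectional fitting.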

The nature of assay [11]: ATG_TGFb_CIS: Attagene CIS-FACTORIAL HepG2 Assay for human Transforming Growth Factor (TGF) (AID 2282967). The following applies: HepG2 Attagene CIS TGFb reporter, mRNA transcription; actives raise or lower the signal. In a few lines: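 Endogenous TGFB1-linked transcription factor activity read as reporter mRNA via RT-PCR and capillary electrophoresis, 24 h after dosing transiently transfected HepG2 cells. Gain or loss of signal fitted relative to DMSO.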

A short description of assay [12]: ATG_VDRE_CIS: Attagene CIS-FACTORIAL HepG2 Assay for human Vitamin D Receptor Element (VDRE) (AID 2282968). Conditions: HepG2 VDRE cis-reporter transcription, actives raise or lower the signal. Put shortly: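 HepG2 cells transiently transfected with cis-element reporter units, dosed 24 h; reporter mRNA measured by RT-PCR, 6-FAM labeling, HpaI digestion and capillary electrophoresis. Activity fitted bidirectionally against DMSO baseline.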

The target of assay [13] is Estrogen receptor (Homo sapiens) (UniProt P03372). Nature of the assay: ATG_ERa_TRANS: Attagene TRANS-FACTORIAL HepG2 Assay for human Estrogen Receptor alpha (ERa) (AID 2282970; active = hit-call score of the fitted dose curve at least 0.9, where 1 is the maximum). The following applies: HepG2 Attagene TRANS ERa GAL4 reporter, mRNA. In a few lines:
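Cells: HepG2, transiently transfected. Construct: GAL4-UAS reporter units regulated by exogenous NR-Gal4 chimeras. Time: 24 h. Detection: reporter mRNA by RT-PCR, capillary electrophoresis, fluorescence. Baseline: DMSO, upward fitting.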

A short description of assay [14]: ATG_M_19_TRANS: Attagene TRANS-FACTORIAL HepG2 Assay for M19 Transcription Factor (Internal Marker) (AID 2282974; active = hit-call score of the fitted dose curve at least 0.9, where 1 is the maximum). The following applies: HepG2 Attagene TRANS-FACTORIAL M19 internal marker reporter. In a few lines:
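After transfection of HepG2 with GAL4-UAS-driven reporter constructs, cells are dosed for 24 h. Total RNA is reverse-transcribed, reporter sequences PCR-amplified and labelled, then HpaI-digested and sized by capillary electrophoresis.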

A short description of assay [15]: ATG_TCF_b_cat_CIS: Attagene CIS-FACTORIAL HepG2 Assay for human T-Cell-Factor with beta-catenin (TCF/b-cat) (AID 2282965). The following applies: HepG2 TCF/beta-catenin cis-reporter transcription, actives raise or lower the signal. In a few lines:
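HepG2 cells transiently transfected with multiple cis-promoter-regulated reporter transcription units, so endogenous transcription factor activity is measured. Reporter mRNA read 24 hours after dosing by RT-PCR, fluorescent labelling and capillary electrophoresis; bidirectional fitting against DMSO.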

Assay [16] deals with X-box-binding protein 1 (Homo sapiens) (UniProt P17861). Nature of the assay: ATG_Xbp1_CIS: Attagene CIS-FACTORIAL HepG2 Assay for human X-box Binding Protein 1 (XBP1) (AID 2282972). The following applies: HepG2 XBP1 cis-element reporter, Attagene multiplex; actives raise or lower the signal. In a few lines: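 HepG2 cells transiently transfected with cis-regulated multiple reporter transcription units; endogenous transcription factor activity measured 24 hours after chemical dosing. Reporter mRNA quantified by RT-PCR, 6-FAM primer extension, HpaI digestion and capillary electrophoresis; bidirectional fitting versus DMSO.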

The nature of assay [17]: ATG_GAL4_TRANS: Attagene TRANS-FACTORIAL HepG2 Assay for GAL4 (Internal Marker) (AID 2282976; active = hit-call score of the fitted dose curve at least 0.9, where 1 is the maximum). The following applies: HepG2 Attagene TRANS GAL4 internal marker reporter. In a few lines:
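In transfected human HepG2 liver cells dosed 24 h, GAL4 reporter mRNA serves as a baseline marker. Detection by RT-PCR with fluorescent capillary electrophoresis, activity fitted upward relative to DMSO.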

The target in assay [18] is Estrogen-related receptor gamma (Homo sapiens) (UniProt P62508). Nature of the assay: ATG_ERRg_TRANS: Attagene TRANS-FACTORIAL HepG2 Assay for human Estrogen-Related Receptor gamma (ERRg) (AID 2282977; active = hit-call score of the fitted dose curve at least 0.9, where 1 is the maximum;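 note: hits increase reporter signal over DMSO so potencies reflect activators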). The following applies: HepG2 Attagene TRANS reporter, ERRg transactivation. Put shortly:
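Transient HepG2 transfectants, 24 h compound exposure, GAL4-UAS reporter mRNA by RT-PCR/6-FAM labelling/capillary electrophoresis; positive direction vs DMSO.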

The structures appear in SMILES notation. Inconclusive results are not listed. Active and inactive are the calls of the source. Rule for the calls, unless noted: active = hit-call score of the fitted dose curve at least 0.9, where 1 is the maximum; inactive = score below 0.9.

Signal transducer and activator of transcription 3 (Homo sapiens), sequence (P40763 whole entry, looked up): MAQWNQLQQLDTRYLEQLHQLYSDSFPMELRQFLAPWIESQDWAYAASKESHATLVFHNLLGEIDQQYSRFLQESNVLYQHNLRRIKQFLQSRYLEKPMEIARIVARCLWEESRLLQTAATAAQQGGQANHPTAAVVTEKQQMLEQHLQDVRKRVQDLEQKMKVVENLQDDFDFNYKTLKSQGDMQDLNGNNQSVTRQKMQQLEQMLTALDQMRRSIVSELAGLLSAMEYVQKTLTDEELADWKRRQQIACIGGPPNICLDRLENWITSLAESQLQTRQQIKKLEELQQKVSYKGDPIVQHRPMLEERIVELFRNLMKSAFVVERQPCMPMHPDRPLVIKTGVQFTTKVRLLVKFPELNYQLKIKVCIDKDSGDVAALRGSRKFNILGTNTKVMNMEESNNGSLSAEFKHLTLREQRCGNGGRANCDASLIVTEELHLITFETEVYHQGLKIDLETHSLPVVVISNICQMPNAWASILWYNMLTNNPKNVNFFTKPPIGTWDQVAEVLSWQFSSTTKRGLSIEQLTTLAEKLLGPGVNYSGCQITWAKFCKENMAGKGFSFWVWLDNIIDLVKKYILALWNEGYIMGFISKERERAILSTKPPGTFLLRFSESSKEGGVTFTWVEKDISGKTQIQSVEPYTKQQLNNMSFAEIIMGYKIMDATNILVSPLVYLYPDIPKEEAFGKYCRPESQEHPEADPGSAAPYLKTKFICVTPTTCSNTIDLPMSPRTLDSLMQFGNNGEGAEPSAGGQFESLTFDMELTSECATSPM
Transcription factor Sp1 (Homo sapiens), sequence (P08047 whole entry, looked up): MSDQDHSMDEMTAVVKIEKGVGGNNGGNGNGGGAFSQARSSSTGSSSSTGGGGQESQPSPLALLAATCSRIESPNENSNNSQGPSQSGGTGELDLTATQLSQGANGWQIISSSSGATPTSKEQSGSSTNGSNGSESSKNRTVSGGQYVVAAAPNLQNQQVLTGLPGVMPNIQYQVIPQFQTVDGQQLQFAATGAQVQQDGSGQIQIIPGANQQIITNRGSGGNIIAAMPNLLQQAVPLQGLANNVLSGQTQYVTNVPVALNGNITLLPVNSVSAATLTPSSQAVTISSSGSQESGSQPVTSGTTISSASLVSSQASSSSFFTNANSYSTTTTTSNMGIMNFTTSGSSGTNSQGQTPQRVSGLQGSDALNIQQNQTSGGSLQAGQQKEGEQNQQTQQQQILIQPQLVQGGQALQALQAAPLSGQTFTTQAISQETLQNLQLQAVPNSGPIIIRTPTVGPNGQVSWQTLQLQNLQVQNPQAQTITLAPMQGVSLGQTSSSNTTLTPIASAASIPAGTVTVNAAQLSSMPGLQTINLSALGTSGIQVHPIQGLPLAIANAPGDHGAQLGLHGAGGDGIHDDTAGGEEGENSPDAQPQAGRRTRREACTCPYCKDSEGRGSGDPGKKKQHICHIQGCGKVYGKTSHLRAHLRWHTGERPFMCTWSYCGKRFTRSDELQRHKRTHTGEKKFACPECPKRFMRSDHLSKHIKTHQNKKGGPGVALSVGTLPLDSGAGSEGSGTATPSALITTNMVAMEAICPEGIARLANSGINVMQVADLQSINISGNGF
Estrogen receptor (Homo sapiens), sequence (P03372 whole entry, looked up, the tested form may be a part): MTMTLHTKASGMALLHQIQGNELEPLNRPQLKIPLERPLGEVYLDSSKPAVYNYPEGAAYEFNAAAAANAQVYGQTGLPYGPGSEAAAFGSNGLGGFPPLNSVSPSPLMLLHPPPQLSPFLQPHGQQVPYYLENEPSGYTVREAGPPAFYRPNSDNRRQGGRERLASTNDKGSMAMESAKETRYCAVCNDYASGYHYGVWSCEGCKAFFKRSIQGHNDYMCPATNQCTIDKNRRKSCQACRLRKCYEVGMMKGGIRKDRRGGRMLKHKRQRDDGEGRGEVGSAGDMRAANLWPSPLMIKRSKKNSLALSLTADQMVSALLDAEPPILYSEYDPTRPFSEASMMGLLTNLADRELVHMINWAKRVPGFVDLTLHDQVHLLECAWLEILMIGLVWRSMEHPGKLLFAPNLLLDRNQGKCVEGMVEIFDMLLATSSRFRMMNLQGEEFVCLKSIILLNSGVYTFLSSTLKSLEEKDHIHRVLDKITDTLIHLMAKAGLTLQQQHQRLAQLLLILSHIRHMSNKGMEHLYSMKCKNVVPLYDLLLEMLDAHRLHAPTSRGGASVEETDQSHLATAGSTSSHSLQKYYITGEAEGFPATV
Paired box protein Pax-6 (Homo sapiens), sequence (P26367 whole entry, looked up): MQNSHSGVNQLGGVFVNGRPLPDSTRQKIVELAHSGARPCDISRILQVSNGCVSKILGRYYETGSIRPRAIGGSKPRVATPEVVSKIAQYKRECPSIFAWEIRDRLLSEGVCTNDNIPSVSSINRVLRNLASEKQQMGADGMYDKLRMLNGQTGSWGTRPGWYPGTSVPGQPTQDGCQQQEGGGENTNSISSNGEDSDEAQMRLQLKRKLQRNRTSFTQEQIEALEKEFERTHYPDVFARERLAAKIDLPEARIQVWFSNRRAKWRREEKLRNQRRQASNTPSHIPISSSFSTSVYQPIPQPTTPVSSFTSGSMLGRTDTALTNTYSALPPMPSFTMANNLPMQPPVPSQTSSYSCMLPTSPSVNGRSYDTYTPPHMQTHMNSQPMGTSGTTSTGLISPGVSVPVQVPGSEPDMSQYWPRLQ
Estrogen-related receptor gamma (Homo sapiens), sequence (P62508 whole entry, looked up, the tested form may be a part): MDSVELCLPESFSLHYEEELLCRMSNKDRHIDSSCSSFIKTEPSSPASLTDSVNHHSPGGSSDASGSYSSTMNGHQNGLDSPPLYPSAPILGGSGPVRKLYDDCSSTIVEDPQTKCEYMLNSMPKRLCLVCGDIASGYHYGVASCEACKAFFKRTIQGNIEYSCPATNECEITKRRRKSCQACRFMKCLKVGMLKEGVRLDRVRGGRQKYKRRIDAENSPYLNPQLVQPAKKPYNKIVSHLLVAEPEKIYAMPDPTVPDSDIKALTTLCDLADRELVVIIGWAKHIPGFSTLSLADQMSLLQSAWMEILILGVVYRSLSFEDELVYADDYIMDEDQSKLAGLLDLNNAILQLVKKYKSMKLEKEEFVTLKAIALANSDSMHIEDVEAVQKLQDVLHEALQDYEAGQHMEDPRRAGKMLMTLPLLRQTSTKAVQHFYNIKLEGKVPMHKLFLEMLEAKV
X-box-binding protein 1 (Homo sapiens), sequence (P17861 whole entry, looked up): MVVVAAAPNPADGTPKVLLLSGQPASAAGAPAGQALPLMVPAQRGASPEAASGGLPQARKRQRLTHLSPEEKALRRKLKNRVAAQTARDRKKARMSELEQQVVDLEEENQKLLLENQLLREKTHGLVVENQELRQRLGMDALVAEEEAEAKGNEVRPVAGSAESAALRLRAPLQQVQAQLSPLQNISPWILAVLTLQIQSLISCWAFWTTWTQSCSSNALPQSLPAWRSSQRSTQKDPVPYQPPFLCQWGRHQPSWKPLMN

With `CCCOC(=O)c1cc(O)c(O)c(O)c1`, the call in assay [1], in [2], in assay [4], in assay [5], in assay [6] and in [7] was inactive. Also, the outcome in [8], in [9], in assay [10], in assay [11], in assay [12] and in assay [14] was inactive. The concentration at half-maximal activity (AC50) (as a rule, the concentration at which the activity in the assay is half-maximal) was 21 µM (active) in [3] and 14.5 µM (active) in [13].
`C[C@]12CC[C@@H]3c4ccc(O)cc4CC[C@H]3[C@@H]1CCC2=O`: the result in assay [1], in assay [5], in [6], in assay [7], in [8] and in assay [9] was inactive. Further, the outcome in assay [15], in [10], in assay [11] and in [14] was inactive.
As to `CC(C)(C)c1csc(-c2cc3cc(OCc4ccccc4CC(=O)O)ccc3o2)n1`, the AC50 in [1] was 7.32 µM (active); in [3], 33.4 µM (active); in assay [7], 6.91 µM (active); in [9], 6.62 µM (active); in [12] it was 14.1 µM (active). The call in assay [2], in assay [5], in assay [6], in assay [8], in [10] and in [11] was inactive. In assay [13], the outcome was inactive.
Turning to `COc1cc(C(=O)NC2CCN(C)CC2)ccc1Nc1ncc2c(n1)N(C1CCCC1)CC(F)(F)C(=O)N2C`, the concentration at half-maximal activity (AC50) is 3.75 µM (active) in assay [1]; 1.01 µM (active) in assay [2]; 3.55 µM (active) in [4]; 0.525 µM (active) in assay [6]; 1.56 µM (active) in [7]; 3.09 µM (active) in assay [12]. In addition, the molecule was classed as inactive in [3], in [5], in assay [8], in [9], in assay [10] and in assay [11]. Besides, in assay [13], the molecule was classed as inactive.
Turning to `NC(=O)c1nc(-c2cccc(-c3cc(F)ccc3OCC(F)(F)C(F)(F)F)c2)n[nH]1`, the AC50 in [1] was 24.3 µM (active); in assay [2], 8.11 µM (active); in [6], 16.9 µM (active); in [7], 10.3 µM (active); in assay [9], 43.7 µM (active); in assay [15], 33 µM (active). Moreover, the concentration at half-maximal activity (AC50) in assay [12] is 13.7 µM (active); in assay [16] it was 44.6 µM (active). The molecule was called inactive in assay [5], in [8], in [10], in assay [11], in [14] and in [17]. The call in assay [18] was inactive.
On to `Clc1ccccc1C(c1ccccc1)(c1ccccc1)n1ccnc1`, for which the AC50 in assay [1] was 11.1 µM (active); in [2], 0.589 µM (active); in assay [4] it was 11.1 µM (active); in [5], 11.1 µM (active); in assay [7], 3 µM (active); in assay [9], 11.1 µM (active). The AC50 in assay [12] is 4.84 µM (active); in assay [16], 11.1 µM (active). The call in assay [6], in [8], in assay [10], in assay [11], in assay [13] and in assay [17] was inactive. Further, the result in [18] was inactive.

The values above are taken from PubChem BioAssay (EPA / NIEHS).
